Source: PubChem BioAssay
In the library only some 6% were active in any assay of this set; here they are far more common.
DRD3 agonist – agonists of human D3 dopamine receptor. D3R DiscoveRx beta-arrestin cells, luminescence, 90 min. max activation, %. actives 0.58% (n = 410,000). AID 652048; in the data active = max activation above about 30%; note: 0% is about no effect
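Agonist-mode cell screen: cells plated at 1500/well and incubated overnight at 37 °C, then exposed to library compounds for 90 min at 37 °C. Detection reagent was added for 30–60 min at room temperature, and luminescence was read.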
D1 ag – activates the human D1 dopamine receptor | P21728 | HEK293 T-REx D1 cells, calcium flux, agonist mode | activation, % at 2 µM | actives 1% (n = 360,000); in the data active = activation above about 30%; note: 0% is about no effect
Target sequence (P21728 whole entry, looked up): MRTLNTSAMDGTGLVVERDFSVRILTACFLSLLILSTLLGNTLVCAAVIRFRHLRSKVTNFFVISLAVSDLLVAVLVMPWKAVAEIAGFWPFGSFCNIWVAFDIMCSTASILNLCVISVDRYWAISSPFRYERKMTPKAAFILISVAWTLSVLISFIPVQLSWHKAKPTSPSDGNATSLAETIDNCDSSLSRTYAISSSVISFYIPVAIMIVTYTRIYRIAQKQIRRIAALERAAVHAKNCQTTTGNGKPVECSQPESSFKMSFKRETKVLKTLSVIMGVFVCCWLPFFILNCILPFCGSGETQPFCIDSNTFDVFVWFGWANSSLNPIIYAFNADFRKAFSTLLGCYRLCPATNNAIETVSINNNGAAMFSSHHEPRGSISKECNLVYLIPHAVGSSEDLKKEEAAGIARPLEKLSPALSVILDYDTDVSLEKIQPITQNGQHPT
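Inducible HEK293 T-REx D1 cells, force-coupled to calcium signalling, were plated at 4000 cells/well with tetracycline and held overnight at 30 C. After no-wash calcium dye loading, compound-evoked calcium rise over 180 s flagged agonists.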
D1 potentiator – potentiators of human D1 dopamine receptor | P21728 | HEK293 TREx D1 cells, calcium flux, dopamine EC20 potentiation | potentiation, % at 10 µM | actives 0.036% (n = 360,000) | AID 504651; in the data active = potentiation above about 30%; note: 0% is about no effect
Chronic BCR inh – inhibitors of chronic active B-cell receptor signaling. ABC-DLBCL IkBa-CBG/CBR reporter, luminescence ratio, 4 h. Potency, µM (highest dose often 46.1 µM), without a hit: at the highest dose activity change, negative = inhibition, actives largely listed as inhibitors. actives 0.05% (n = 340,000). AID 493014; active = well fitted inhibition curve with a large enough effect in the signal ratio, with a control signal flat, not every such curve was filed as active; inconclusive = small, poorly fitted or top-dose-only effect, or effect the other way, or a change in a side signal; the % refers to the signal ratio;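 note: potency is the fitted concentration of half-maximal effect; plate controls were basal doxycycline-induced cells for no effect and cells given 10 µM MG132 for full effect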
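Doxycycline induced both beetle luciferases in TMD8 lymphoma cells; IKK-driven degradation limits the IkappaBalpha-fused green signal, while red luminescence normalises for cell number and nonspecific effects. Compounds tested up to 46 uM, 4 hrs.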
D1 antagonist – antagonists of human D1 dopamine receptor; HEK293 TREx D1 cells, calcium flux, dopamine EC80; active compounds read low; P21728; activity change, negative = inhibition, % at 10 µM; actives 3.2% (n = 360,000); AID 504652; in the data active = activity change below about -30%; note: % is set by controls: 0 for no effect and ±100 for the full control effect
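Compound effects on dopamine-evoked calcium signalling were measured in tetracycline-induced HEK293 Trex D1 cells. Dopamine at EC80 followed a 180 s compound pre-read, and fluorescence was tracked kinetically for 180 s more.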
D3 antag – antagonists of human D3 dopamine receptor. P35462. D3R cells, DiscoveRx beta-arrestin luminescence, antagonist mode; active compounds read low. max response, negative = inhibition, %. actives 2.5% (n = 360,000); in the data active = max response below about -50%; inconclusive = no clear call, values can overlap the other calls; note: % is set by controls: 0 for no effect and ±100 for the full control effect
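Cells plated overnight at 1500 cells/well, then exposed to library compounds with dopamine controls for 90 minutes at 37 degrees C. DiscoveRx reagent added for 30–60 minutes at room temperature; luminescence read, quantitative HTS format.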
An asterisk follows results filed as active.

For COc1ccccc1CNc1ncnc2c1c(-c1ccccc1)cn2-c1cccc(C)c1 the results were DRD3 agonist -2, D1 ag 4, D1 potentiator -2, Chronic BCR inh 3% and D1 antagonist -3.
CCn1cc(CN2CCC(C(=O)Nc3cccc(-c4cccc(F)c4)c3)CC2)cn1 was read as DRD3 agonist -21, D1 ag 18, D1 potentiator -10, Chronic BCR inh 4%, D1 antagonist -38* and D3 antag -24.
`CC(=O)Nc1nonc1-c1nnc(SCC(=O)Nc2ccc(C)cc2C)n1C` gave DRD3 agonist 7, D1 ag -1, D1 potentiator 0 and D1 antagonist -28.
For CN1CCC(=O)N(CCSc2ccc(Br)cc2)CC1 the results were DRD3 agonist -31, D1 ag 1, D1 potentiator -2, Chronic BCR inh -2%, D1 antagonist 0 and D3 antag -56*.
For O=C(/C=C/c1cccc([N+](=O)[O-])c1)c1ccc([N+](=O)[O-])o1 the results were DRD3 agonist -63 and D3 antag -137*.
`O=C(Cn1ncc2c(Cl)cccc21)NCc1cccc(Cl)c1` gave DRD3 agonist -9, D1 ag 2, D1 potentiator -2 and D1 antagonist -17.
For CCCOC(=O)CSc1nc(N)c(C#N)c(-c2ccco2)c1C#N the results were DRD3 agonist 8 and D3 antag -12.
Cc1ccc(OCCNC(=O)[C@H]2O[C@@H](n3cnc4c(N)ncnc43)[C@H](O)[C@@H]2O)cc1C was read as DRD3 agonist -3 and D3 antag 87.
`Cc1[nH]n2c(=O)c3c(nc2c1-c1ccccc1)CCC3` gave DRD3 agonist -29, D1 ag 3, D1 potentiator -4, Chronic BCR inh inconclusive, D1 antagonist 3 and D3 antag inconclusive.
For COc1ccc(OCC(O)CNCCOc2ccccc2OC)c(C(C)(C)C)c1 (centres undefined) the results were DRD3 agonist -4, D1 ag 59*, D1 potentiator 0, Chronic BCR inh inconclusive, D1 antagonist 16 and D3 antag -81*.
`Cc1ccccc1OCC(O)CN1CCN(CCN2C(=O)c3cccc4cccc(c34)C2=O)CC1` (centres undefined) gave DRD3 agonist -18, D1 ag -1, D1 potentiator -10, Chronic BCR inh inconclusive, D1 antagonist 3 and D3 antag -86*.
Cc1cc(/C=N/NC(=O)CC#N)c(C)n1-c1ccc([N+](=O)[O-])cc1 was read as DRD3 agonist 5, D1 ag 0, D1 potentiator -17, Chronic BCR inh 0%, D1 antagonist -37* and D3 antag -7.
Screening COc1cc(Cl)ccc1OC1(C)CCN(Cc2ccc3ccccc3c2)C1 (centres undefined) returned DRD3 agonist -8 and D3 antag -116*.
`Cc1cccc(C(O)c2ncc(-c3ccc4ccccc4c3)[nH]2)c1C` (centres undefined) gave DRD3 agonist -6 and D3 antag -1.
`C=CCn1c(O)c(N=Nc2ccccc2O)c2ccccc21` gave DRD3 agonist -10, D1 ag 41*, D1 potentiator -3, Chronic BCR inh 4%, D1 antagonist 1 and D3 antag 0.
Screening COc1ccc([C@@H]2C[C@H]3[C@@H](CN2S(=O)(=O)c2ccccc2)C(=O)C[C@@H](c2cccc(Cl)c2)N3S(=O)(=O)c2ccc(C)cc2)cc1 returned DRD3 agonist 8 and D3 antag 30.
`Cc1ccc(CN2CCSc3ccc(C(=O)Nc4ccc(C)cc4)cc32)cc1` gave DRD3 agonist -5, D1 ag 2, D1 potentiator -2 and D1 antagonist 6.
Cc1ccc(C)c2sc(N3CCN(C(=O)C(C)(C)C)CC3)nc12 was read as DRD3 agonist -10, D1 ag 2, D1 potentiator 0 and Chronic BCR inh inconclusive.
`N#Cc1c(Cl)cccc1Oc1ccc([S+](=O)([O-])N2CCN([S+](=O)([O-])c3c(F)cccc3F)CC2)cc1` gave D1 ag 1, D1 potentiator -5 and D1 antagonist -16.
O=C(CN1CCC(C(=O)c2ccc(F)cc2)CC1)Nc1ccccc1 was read as DRD3 agonist -28, D1 ag 7, D1 potentiator -11, Chronic BCR inh -3%, D1 antagonist -56* and D3 antag -81*.
Screening C#CC(=O)N(c1ccc(OC)c(OC)c1)C(C(=O)NC1CCCC1)c1cccs1 (centres undefined) returned DRD3 agonist -5, D1 ag 1, D1 potentiator 2, Chronic BCR inh inconclusive, D1 antagonist 9 and D3 antag -72*.
CCn1c2ccccc2c2cc(CNCc3ccc(OC)cc3OC)ccc21 was read as DRD3 agonist -13, D1 ag 94*, D1 potentiator -4, Chronic BCR inh inconclusive, D1 antagonist -28 and D3 antag -16.
COc1ccccc1Cc1c(-c2ccco2)nc2ccc(C)cn12 was read as DRD3 agonist -13 and D3 antag -50*.
For COc1ccc(S(=O)(=O)Nc2cccc(-c3ccc(N4CCCCCC4)nn3)c2)cc1 the results were DRD3 agonist 1, D1 ag 2, D1 potentiator 8 and D1 antagonist 9.
Screening Cc1ccc(-n2cnc3cc(C(=O)NCc4ccccc4Cl)ccc32)c(C)c1 returned DRD3 agonist -18, D1 ag 0, D1 potentiator -2, Chronic BCR inh inconclusive and D1 antagonist -1.
Cn1c(=O)n(C)c2cc([N+](=O)[O-])c(N3CCN(C(=O)c4cccc(Cl)c4)CC3)cc21 was read as DRD3 agonist -14, D1 ag 4, D1 potentiator -4, Chronic BCR inh 13%, D1 antagonist -14 and D3 antag -60*.
